Bioassay records from PubChem BioAssay.
D2 ag-1 = human D2 receptor agonism in beta-arrestin assay | DiscoveRx PathHunter D2 beta-arrestin, luminescence, 90 min; 100% = 57 uM dopamine signal | P14416 | AID 624465 | activation, % (no concentration beside the values) | 360,000 tested, 0.084% active; in the data active = activation above about 40%
Target sequence (P14416 whole entry, looked up): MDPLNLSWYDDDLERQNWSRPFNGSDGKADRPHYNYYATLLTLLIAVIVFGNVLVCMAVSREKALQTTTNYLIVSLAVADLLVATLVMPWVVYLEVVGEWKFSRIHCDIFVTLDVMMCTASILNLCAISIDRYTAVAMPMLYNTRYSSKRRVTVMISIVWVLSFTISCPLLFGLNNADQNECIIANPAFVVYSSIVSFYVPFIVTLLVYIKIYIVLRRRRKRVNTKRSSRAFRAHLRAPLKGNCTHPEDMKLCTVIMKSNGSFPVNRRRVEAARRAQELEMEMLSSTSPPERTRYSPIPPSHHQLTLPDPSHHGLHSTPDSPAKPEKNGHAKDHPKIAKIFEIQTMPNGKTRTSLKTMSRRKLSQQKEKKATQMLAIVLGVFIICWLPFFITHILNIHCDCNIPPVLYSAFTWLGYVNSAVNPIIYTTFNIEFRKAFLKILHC
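Agonist mode: compounds alone added to overnight-plated D2 PathHunter cells for 90 min at 37 C, with 57 uM final dopamine (EC100) defining full response. Beta-arrestin recruitment detected by chemiluminescent reagent, read after 1 h at ambient temperature.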
D2 PAM-1 = D2 dopamine receptor (human) potentiation. HEK293 T-REx D2, calcium flux, EC20 dopamine potentiation. 340,000 tested, 0.34% active. P14416. potentiation, % at 10 µM;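 active = potentiation over 3 SD above the plate norm, cut at about 30% in these data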; also: 0% is about no effect
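Tetracycline-induced Hek293 Trex D2 cells, force-coupled to calcium, loaded with no-wash calcium dye. Compound added with 180 s kinetic read for agonism, then EC20 dopamine and a further 180 s read for potentiation.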
D2 PAM-2 = potentiates the human D2 dopamine receptor allosterically; 360,000 tested, 0.23% active; P14416; DiscoveRx D2 beta-arrestin cells, luminescence, 90 min; 100% = 57 uM dopamine signal; potentiation, % (no concentration beside the values); in the data active = potentiation above about 50%
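PathHunter D2 cells, attached overnight at 37 deg C, received compound in DMSO plus dopamine at EC20 (50 nM final) for 90 min at 37 deg C. Beta-arrestin recruitment was read as luminescence after 1 h with detection reagent at ambient temperature.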
D2 ag-2 = activates the human D2 dopamine receptor; P14416; HEK293 T-REx D2 cells, calcium flux agonist mode; activation, % at 2 µM; 340,000 tested, 0.53% active; AID 485358;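 active = activation over 3 SD above normal in the single-dose calcium agonist read, cut at about 30% in these data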; also: 0% is about no effect
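HEK293 Trex D2 cells, tetracycline-induced, o/n 30 C 5% CO2; no-wash Ca dye, RT 30–90 min; 10-cycle baseline, 23 nl cpd added, kinetic Ca read 180 s; agonist hits = positive Ca response.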
D2 antag = antagonists of human D2 dopamine receptor; P14416; HEK293 TREx D2 cells, calcium flux, dopamine EC80; inhibition, % at 10 µM; 340,000 tested, 2% active; AID 485344; in the data active = inhibition above about 30%; inactive = below that, where a call was filed; also: 0% is about no effect
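Dopamine at EC80 is the agonist stimulus; test compounds precede it by 180 s. Calcium flux read kinetically in a force-coupled, inducible HEK293 T-REx D2 cell line.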
An asterisk follows results filed as active; / = no result given; ! = not confirmed by another sample. The list is not random: actives were taken first. Their share in the collection is about 2.4%.

SMILES	D2 ag-1	D2 PAM-1	D2 PAM-2	D2 ag-2	D2 antag
Cc1cccc(N(Cc2ccccc2)C(=O)c2ccc(F)c(S(=O)(=O)N3CCOCC3)c2)c1	7.7	-1.8	-16.2	0.0	0.1
O=C(Nc1ccc(NC(=O)C2CC2)nc1)c1cccnc1	-0.3	2.4	-15.5	1.1	38.0*
COc1ccc2c(C(=O)c3ccc(C)cc3)n(Cc3ccc(C(N)=O)cc3)[n+]([O-])c2c1	1.0	21.3	-9.5	-1.6	60.4*
O=C(c1ccc(Cl)c(S(=O)(=O)N2CCCCC2)c1)N1CCCCC1	-3.6	-4.9	-12.7	0.1	-8.0
CC(=O)Oc1cccc(N2C(=O)c3cccc4c([N+](=O)[O-])ccc(c34)C2=O)c1	41.0*	-2.4	106.9*	1.9	3.9
c1nnc(-c2ccc3c(c2)OCO3)o1	3.7	-1.9	4.9	0.9	30.6*
COc1cc(NC(=O)CCn2c(=O)oc3ccccc32)cc(OC)c1OC	3.9	34.3*!	-3.6	0.9	-21.5
CCS(=O)(=O)N1Cc2ccccc2CC1C(=O)Nc1cccc(OC)c1 (centres undefined)	-2.1	0.5	-1.6	-0.5	34.4*
Cc1ccc(NC(=O)Cn2cnc3c(nnn3Cc3ccc(F)cc3)c2=O)cc1	-6.1	-1.9	-3.1	-0.3	-27.0
CCN1CCCC1CNC(=O)c1cc2c(OC)c(OC)c(OC)cc2[nH]1 (centres undefined)	-0.1	-23.4	-13.0	0.3	82.7*
CCOC1=C2CN(S(=O)(=O)c3ccc(C)cc3)[C@@H](c3ccc(CC)cc3)C[C@H]2[C@H]2C(=O)N(c3ccccc3)C(=O)[C@H]2C1	-6.9	/	-5.5	/	/
NC(=O)CSc1nc2ccccc2c(=O)n1-c1ccccc1	2.2	5.2	-6.6	-0.5	41.1*
Cc1ccc(OCCCCn2c(-c3ccc(Cl)cc3)nc3ccccc3c2=O)cc1	/	11.1	/	0.3	/
CCOC(=O)c1c(-c2ccccc2)oc2ccc(OCC(=O)O)cc12	-7.3	-9.7	-13.0	-0.2	32.8*
CCc1cc(C(=O)NNC(=O)CCl)sc1C	5.5	8.9	-7.7	-0.7	1.5
COc1cccc(C(=O)NC(=S)Nc2ccc(N3CCCC3)cc2)c1	0.1	-5.0	-7.5	-0.1	56.5*
Cc1ccc(NC(=O)CSc2n[nH]c(-c3ccc(F)cc3)n2)cc1F	/	10.2	/	0.1	/
CCCN1CCC(=O)N([C@H](CN=[N+]=[N-])Cc2ccccc2)CC1	-3.2	5.7	-13.1	0.1	37.5*
COCCCN1C(=O)C(O)=C(C(C)=O)C1c1cccc(F)c1 (centres undefined)	-4.2	-4.0	-13.3	0.7	36.8*
C=CCNCCCCOc1c(Cl)cc(C)cc1Br	-1.6	-7.0	-5.3	-0.4	-9.5
N#Cc1c(Sc2ncc(C(F)(F)F)cc2Cl)nsc1C/C=N\OCc1c(F)cccc1Cl	2.3	1.8	57.7*	0.5	-4.3
CCCN1CCC(N(CCc2ccccc2)Cc2ccccc2)CC1	4.6	-16.2	-4.1	-0.6	39.5*
CCOc1ccccc1CN1CCN(C/C=C/c2ccc(OC)cc2)CC1CCO (centres undefined)	-4.3	-22.1	-6.6	3.9	33.6*
COc1ccc2c(c1)NC1(O)c3ccccc3C(=O)C21O (centres undefined)	-1.6	-7.9	0.5	-0.4	32.3*
Cc1ccc(C(=O)CCC(=O)CCC(=O)O)cc1	-0.6	/	-1.5	/	/
SMILES	D2 ag-1	D2 PAM-1	D2 PAM-2	D2 ag-2	D2 antag
Cc1ccccc1NC(=O)CCn1nc(-c2ccccc2)c2ccccc2c1=O	/	-1.5	/	0.9	/
CCN1CCC(NC(=O)Nc2cccc(C(F)(F)F)c2)CC1	-1.7	-4.4	-22.2	-0.2	36.7*
O=C(NNC(=O)c1ccc([N+](=O)[O-])cc1)c1ccc(NS(=O)(=O)c2cccs2)cc1	-5.9	/	-14.0	/	/
CCc1nnc(NC(=O)CCC(=O)Nc2ccc(C)cc2)s1	-8.9	-8.6	-10.9	1.0	43.2*
COC(=O)c1ccc(NC(=S)N(Cc2cccnc2)Cc2ccco2)cc1	7.3	12.2	6.1	0.0	-4.8
Cn1c(COc2ccccc2)nnc1SCc1cc(=O)[nH]c2ccccc12	1.0	1.5	0.6	0.9	38.7*
COc1ccc(OC)c(NC(=O)c2cc3c(=O)n4cccc(C)c4nc3n2C)c1	/	1.2	/	-1.6	/
O=C(N/N=C/c1ccco1)c1cc(-c2ccccc2)nc2ccccc12	-3.3	-19.6	-35.5	-0.1	36.9*
COc1ccc(/C=C/CN2CCCC(CCC(=O)NCc3ccc(F)c(F)c3)C2)cc1 (centres undefined)	-0.6	-15.2	-15.4	0.2	-45.2
O=C(NCCCN1CCCCCC1)c1ccc2c(c1)sc1nc(-c3ccccc3)cn12	/	-5.7	/	-0.8	/
CC(=O)c1c(-c2ccc(Cl)cc2Cl)noc1C	-19.2	-11.3	-7.8	0.2	30.2*
CN(C)c1ccc(O)c2c1CC1CC3C(N(C)C)C(=O)C(C(N)=O)=C(O)[C@@]3(O)C(=O)C1=C2O (some centres undefined)	-2.9	/	0.5	/	/
COCCc1ccc(OCC(O)CNC(C)C)cc1 (centres undefined)	-1.5	-4.3	-0.1	1.2	33.9*!
CCCCC(=O)Nc1nc2c(s1)COc1ccccc1-2	-1.4	-5.2	-3.8	2.7	52.4*
O=C(/C=C/c1ccccc1)N(c1ccccn1)C1CCCCC1	12.8	-8.5	7.7	33.9*	20.7
CCC1CCc2sc(C(=O)NC3CCN(Cc4ccccc4)CC3)cc2C1 (centres undefined)	-2.4	-2.0	-35.0	0.7	76.8*
CCOC(=O)C1(Cc2ccccc2)CCN(Cc2nccn2CC)CC1	-3.5	3.9	-3.5	0.4	65.2*
Cc1ccc(/C=N/NC(=O)CSc2nnc(-c3ccccc3)n2-c2ccc(Cl)cc2)o1	14.4	8.2	54.1*	-0.1	12.3
CCOc1ccc(S(=O)(=O)N2CCN(C(=O)c3cccn3C)CC2)cc1	8.1	31.4*	-13.0	-1.0	-4.7
Cc1ccc(-c2nnc(N(C)C(=O)c3cccnc3)s2)cc1	3.3	37.6*	12.2	0.3	3.6
OCCN1CCN(CC/C=C2/c3ccccc3Sc3ccc(C(F)(F)F)cc32)CC1	2.0	-22.4	-28.9	1.8	82.9*
Cc1ccc(Sc2ccc(CN3CCCC3)cc2[N+](=O)[O-])cc1	1.0	-15.0	-12.1	1.2	36.4*
CC(=O)c1sc2nsc(SCCN3CCCCC3)c2c1N	1.9	-3.3	-14.3	4.6	-14.4
O=C(CN1CCN(C(c2ccccc2)c2ccccc2)CC1)N1CCN(c2ccccc2)CC1	-6.3	-14.8	-32.0	-0.6	-10.1
